Values joined by “and” are separate entries in the source; they are usually repeats but may differ in a detail not shown here. Equal entries are not always repeated. Records with an inconclusive call do not appear. Some compounds were tested as several samples or in several runs, with calls that do not always agree. Active and inactive are the calls of the source. The calls were made as follows, unless noted: active = hit-call score of the fitted dose curve at least 0.9, where 1 is the maximum; inactive = score below 0.9.
How the values were obtained:
[1] = CCTE_Mundy_HCI_hN2_NOG_NeuriteCount: CCTE's Neurite Outgrowth Assay in human hN2 cells for Neurite Count, Mundy Lab (AID 2284219; active = hit-call score of the fitted dose curve at least 0.9, where 1 is the maximum)
Experimental: CCTE_Mundy_HCI_hN2_NOG is a multiplexed, cell-based-readout assay that uses immature neurons derived from hNP1 neuroprogenitor cells with measurements taken at 50.33 hours after chemical dosing in a microplate: 96-well plate.CCTE_Mundy_HCI_hN2_NOG_NeuriteCount is one of four components of the CCTE_Mundy_HCI_hN2_NOG assay. It measures neurite outgrowth related to number of neurites using High Content Imaging of fluorescently labelled markers.[…] Using a type of morphology reporter, loss -of-signal activity can be used to understand developmental effects.
Exposure starts 2 hours post-plating by adding 10 ul of the working solution to 90 ul of media in the wells for a 1/10 dilution. Forty-eight hours after chemical treatment cells are fixed by direct addition of 100 ul of warm (37C) Dulbecco's phosphate buffered saline (DPBS) fixative solution containing 8% paraformaldehyde, 8% sucrose, and 0.1% of 3 mg/ml Hoechst 33342 into each well. Primary antibodies are prepared by dilution in Immunocytochemical Staining Buffer (ISB), 10X Dulbecco's PBS, 0.1% Saponin, 5% Bovine Serum Albumin, 0.5% NaN3 (Sodium Azide) and betaIII-tubulin (rabbit anti-betaIII-tubulin, 1:800) followed by Alexa Fluor-488 secondary (1:500) to label neuronal cell bodies and neurites. A Cellomics ArrayScan VTi HCS Reader is used for automated image acquisition and analysis of neurite outgrowth.

[2] = CCTE_Mundy_HCI_hN2_NOG_NeuriteLength: CCTE's Neurite Outgrowth Assay in human hN2 cells for Neurite Length, Mundy Lab (AID 2284220; active = hit-call score of the fitted dose curve at least 0.9, where 1 is the maximum)
In short: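 Read-out is neurite length from high-content imaging of βIII-tubulin/Alexa Fluor-488-labelled neurons, referenced to DMSO controls.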

[3] = CCTE_Mundy_HCI_hN2_NOG_NeuronCount: CCTE's Neurite Outgrowth Assay in human hN2 cells for Neuron Count, Mundy Lab (AID 2284221; active = hit-call score of the fitted dose curve at least 0.9, where 1 is the maximum)
In short: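 Read-out is the number of betaIII-tubulin-positive neurons imaged by automated high-content analysis, with DMSO as negative control.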

[4] = CCTE_Mundy_HCI_Cortical_Synap_Neur_Matur_NeuriteCount: CCTE's Synaptogenesis and Neurite Maturation Assay in rat cortical cells for Neurite Count, Mundy Lab (AID 2284222)
In short: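 Chemical exposure runs DIV 7–12 in rat cortical cultures, glia suppressed by AraC at DIV 5; measurement is at DIV 12. Imaging-derived neurite counts are fitted against DMSO baseline.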

[5] = CCTE_Mundy_HCI_Cortical_Synap_Neur_Matur_CellBodySpotCount: CCTE's Synaptogenesis and Neurite Maturation Assay in rat cortical cells for Cell Body Spot Count, Mundy Lab (AID 2284223)
In short: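 Rat primary cortical cultures received AraC at DIV 5 to arrest glia, were dosed with chemical at DIV 7 with media change, and were fixed at DIV 12 (288.33 h). Synaptophysin puncta on MAP2-positive cell bodies per neuron were counted by high-content imaging versus DMSO.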

[6] = CCTE_Mundy_HCI_hNP1_Pro_ResponderAvgInten: CCTE's Proliferation Assay in human neuroprogenitor cells, Mundy Lab (AID 2284224; active = hit-call score of the fitted dose curve at least 0.9, where 1 is the maximum;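 also: human neural progenitor cells hNP1 derived from WA09 embryonic stem cells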)
In short: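 Proliferation read as average intensity of BrdU-positive cells, imaged at 26.25 h post-dosing: chemical exposure started after 40–44 h culture, BrdU during final 4 h, paraformaldehyde fixation. Positive-direction fit relative to DMSO.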

[7] = BSK_BT_PBMCCytotoxicity: PBMC Cytotoxicity Assessment in the BioMAP Diversity Plus: BT Assay (AID 2284225); conditions: primary human B cells with PBMC;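 also: PBMC viability measured by Alamar Blue dye reduction fluorescence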
In short: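 Primary human co-culture of B cells and PBMC, pre-dosed 1 h then activated with SEB and TSST-1. Cytotoxicity is taken from Alamar Blue dye reduction, added for 6 h at the end of a 90 h incubation.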

[8] = read-out: Secreted IgG (sIgG), gene 3500; test: BSK_BT_sIgG: BioMAP Diversity Plus: BT Assay for Secreted IgG (sIgG) Biomarker Activity (AID 2284226); conditions: primary human B cells with PBMC
In short: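 In this multiplexed co-culture system, ELISA quantifies sIgG 24 h post-treatment. Endpoint analysis uses positive fitting direction, DMSO negative control.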

[9] = BSK_BT_Bcell_Proliferation: Viability Assessment in the BioMAP Diversity Plus: BT Assay for B cell Proliferation (AID 2284227); conditions: primary human B cells with PBMC
In short: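 SRB-based protein staining (0.1% SRB after 10% TCA fixation, 560 nm) quantifies proliferation in human B cells co-cultured with PBMC, 72 h post-dosing, with signal gain scored relative to DMSO negative control.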

[10] = read-out: Interleukin 6 (IL6), IL6 (gene 3569); test: BSK_BT_xIL6: BioMAP Diversity Plus: BT Assay for Interleukin 6 (IL6) Biomarker Activity (AID 2284228); conditions: primary human B cells with PBMC
In short: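 Human B cell plus PBMC co-culture exposed to test chemical for 24 h; secreted IL-6 quantified by Luminex xMAP bead assay. Activity fitted in the positive direction against DMSO as negative control and baseline.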

Measured: AC50

C=CC(N)=O
inactive: [1] | [2] | [3] | [4] | [5]

ClC1=C(Cl)[C@]2(Cl)[C@@H]3[C@@H]4C[C@@H]([C@H]5O[C@@H]45)[C@@H]3[C@@]1(Cl)C2(Cl)Cl
inactive: [2]
active: [3] 50 µM | [5] 24 µM | [6] 25.2 µM

Oc1c(Cl)c(Cl)c(Cl)c(Cl)c1Cl
active: [8] 27 µM
inactive: [7] | [9] | [10]

CO/C=C(/C(=O)OC)c1ccccc1COc1cccc(C(F)(F)F)n1
active: [4] 1.46 µM | [5] 1.16 µM | [6] 86.9 µM

Sc1ccccc1
inactive: [7] | [8] | [9] | [10]

O=C(O)C(F)(F)C(F)(F)C(F)(F)C(F)(F)C(F)(F)C(F)(F)C(F)(F)C(F)(F)F
inactive: [7] | [8] | [9] | [10]
active: [9] 30 µM

CCOP(=S)(OCC)SCSC(C)(C)C
inactive: [1] | [2] | [3] | [4] | [5] | [6]
active: [4] 22.5 µM | [5] 22.9 µM

ClC1=C(Cl)[C@]2(Cl)[C@@H]3[C@@H](Cl)[C@H]4O[C@H]4[C@@H]3C1(Cl)C2(Cl)Cl
inactive: [4]
active: [1] 13.2 µM | [2] 13.1 µM | [3] 5.59 µM | [5] 9.92 µM | [6] 15.8 µM

O=C(O)C(F)(F)C(F)(F)C(F)(F)C(F)(F)C(F)(F)F
inactive: [7] | [8] | [9] | [10]

COc1ccc(O)c(C(C)(C)C)c1
inactive: [4] | [5] | [6]

O=S(=O)(O)C(F)(F)C(F)(F)C(F)(F)C(F)(F)F
inactive: [4] | [5] | [7] | [8] | [9] | [10]

NS(=O)(=O)C(F)(F)C(F)(F)C(F)(F)C(F)(F)C(F)(F)C(F)(F)C(F)(F)C(F)(F)F
inactive: [7] | [9]
active: [8] 23.8 µM and 45.3 µM | [10] 44.5 µM and 43.1 µM

O=S(=O)(O)C(F)(F)C(F)(F)C(F)(F)C(F)(F)C(F)(F)C(F)(F)F
not listed: [1] | [2] | [3]
inactive: all other assays above

O=C(O)C(F)(F)C(F)(F)C(F)(F)C(F)(F)C(F)(F)C(F)(F)C(F)(F)C(F)(F)C(F)(F)F
active: [7] 5.95 µM | [9] 20.4 µM
inactive: [7] | [8] | [9] | [10]

Source: PubChem BioAssay (EPA / NIEHS)
